# Data reported in the supplement of paper PMC13380429.
# Counter-ions that a name gives are not always drawn.
# System: Vero E6 infected with SARS-CoV-2
# Assay: morphology score (similarity to uninfected cells); higher = more like uninfected cells
# Details: 24 h
row,SMILES,morphology score
1,CN1CC[C@H](c2c(O)cc(O)c3c(=O)cc(-c4ccccc4Cl)oc23)[C@H](O)C1 [alvocidib] (10 µM),-0.17
2,CC1=CC(=O)c2ccccc2C1=O [menadione] (10 µM),0.144
3,Cc1nnc(C[C@@H]2C=C(c3ccc(Cl)cc3)c3ccccc3-n3c(C)nnc32)o1 (0.833333 µM),-0.106
4,C=C1C(=O)O[C@@H]2[C@H]3C(C)=CC[C@@]34O[C@@]4(C)CC[C@@H]12 [arglabin] (10 µM),0.144
5,CN1C(C(=O)Nc2ccccn2)=C(O)c2sc(Cl)cc2S1(=O)=O [lornoxicam] (10 µM),0.00915
6,C=C1/C(=C\C=C2/CCC[C@]3(C)[C@@H]([C@H](C)CCCC(O)(C(F)(F)F)C(F)(F)F)CC[C@@H]23)C[C@@H](O)C[C@@H]1O [falecalcitriol] (10 µM),0.0244

# System: Vero E6 infected with SARS-CoV-2
# Assay: SARS-CoV-2 infection rate relative to infected DMSO; higher = more infection, active = 60 or less
# Details: 24 h
row,SMILES,SARS-CoV-2 infection rate
1,Nc1ncnc2nc(-c3ccc(N4CCOCC4)nc3)cc(-c3cccc(Br)c3)c12 (10 µM),108% (inactive)
2,COc1cccc2c1C(=O)c1c(O)c3c(c(O)c1C2=O)C[C@@](O)(C(=O)CO)C[C@@H]3O[C@H]1C[C@H](N)[C@H](O[C@@H]2CCCCO2)[C@H](C)O1 [pirarubicin] (10 µM),118% (inactive)
3,CN1C(CCl)Nc2cc(Cl)c(S(N)(=O)=O)cc2S1(=O)=O (stereo not given) [methyclothiazide] (10 µM),104% (inactive)
4,O=C(OCCN1CCOCC1)c1cccnc1Nc1cccc(C(F)(F)F)c1 [morniflumate] (10 µM),108% (inactive)
5,CCn1cc(C(=O)O)c(=O)c2ccc(-c3ccncc3)cc21 [rosoxacin] (10 µM),112% (inactive)
6,COc1ccc(CCN(C)CCCC(C#N)(c2cc(OC)c(OC)c(OC)c2)C(C)C)cc1OC (stereo not given) [gallopamil] (10 µM),98% (inactive)
7,Cc1ccsc1C(=CCCN1CCC[C@@H](C(=O)O)C1)c1sccc1C [tiagabine] (10 µM),109% (inactive)
8,Cc1cnc(-c2cc(N3CCN(C(=O)CCS(C)(=O)=O)CC3)ncc2Cl)c(C)c1 (10 µM),105% (inactive)
9,"COc1ccc2c(c1OC)C(=O)O[C@@H]2[C@H]1c2cc3c(cc2CCN1C)OCO3 [hydrastine-(1R,9S)] (10 µM)",108% (inactive)
10,CC(C)(CO)[C@@H](O)C(=O)NCCC(=O)O [pantothenic-acid] (10 µM),110% (inactive)
11,COc1cccc(-c2ccc(NC(=O)C3=C(C(=O)O)CCC3)c(F)c2)c1 (10 µM),94.5% (inactive)
12,O=c1c(O)c(-c2ccc(O)c(O)c2)oc2cc(O)ccc12 [fisetin] (10 µM),111% (inactive)
13,CC/C(=C(\c1ccc(O)cc1)c1ccc(OCCNC)cc1)c1ccccc1 [Endoxifen HCl] (10 µM),26% (active)
14,COc1ccc2[nH]c([S+]([O-])Cc3ncc(C)c(OC)c3C)nc2c1 (stereo not given) [omeprazole-magnesium] (10 µM),116% (inactive)
15,CC(C)Cc1ccc([C@@H](C)C(=O)NCCO)cc1 (racemic) [mabuprofen] (10 µM),109% (inactive)
16,CN1C(=O)/C(=C2/C(=O)Nc3ccccc32)c2ccccc21 [meisoindigo] (0.833333 µM),96.5% (inactive)
17,CCN(CC)Cc1ccc(C(=O)N(CCc2ccccc2OC)[C@@H]2CCNC2)cc1 (10 µM),98.5% (inactive)
18,COc1ccc(-c2cc(=O)c3c(O)cc(O[C@@H]4O[C@H](CO[C@@H]5O[C@@H](C)[C@H](O)[C@@H](O)[C@H]5O)[C@@H](O)[C@H](O)[C@H]4O)cc3o2)cc1O [diosmin] (10 µM),106% (inactive)
19,O=C(NC1CCC1)c1ccc(C#Cc2cccc(F)c2)nc1 (10 µM),99% (inactive)
20,O=C(Cc1ccc(Cl)c(Cl)c1)N1CCCC[C@@H]1CN1CCCC1 (10 µM),91.5% (inactive)
21,N#Cc1ccc(N(Cc2ccc(Br)cc2)n2cnnc2)cc1 (10 µM),102% (inactive)
22,O=C(O)COc1cccc(-c2ocnc2-c2nc(-c3ccccc3)c(-c3ccccc3)o2)c1 (10 µM),102% (inactive)
23,O=C(O)[C@H]1CCCN(CCC=C(c2ccccc2)c2ccccc2)C1 (racemic) (10 µM),88.5% (inactive)
24,COc1ccc2[nH]c(-c3ccccc3)c(CCNC(C)=O)c2c1 [2-phenylmelatonin] (10 µM),107% (inactive)
